# Assay results published in the supplement of paper PMC11732987, “Enantioselective OTUD7B fragment discovery through chemoproteomics screening and high-throughput optimisation” (Communications Chemistry, 2025).
# Unmarked numbers belong to inactive results.
# What was measured:
# Assay in all cases: log2 ratio of Biotin-Ahx-Ub-VS probe labelling (fragment/DMSO); higher = less target engagement (more negative = stronger competition), active = hit call of the paper (q ≤ 0.05, log2 ratio ≤ -1)
# Settings in all cases: compound concentration: 200 uM; treatment time: 3 h
# OTUD6B = target: T1, OTUD6B (UniProt Q8N6M0)
# T1 sequence (whole entry): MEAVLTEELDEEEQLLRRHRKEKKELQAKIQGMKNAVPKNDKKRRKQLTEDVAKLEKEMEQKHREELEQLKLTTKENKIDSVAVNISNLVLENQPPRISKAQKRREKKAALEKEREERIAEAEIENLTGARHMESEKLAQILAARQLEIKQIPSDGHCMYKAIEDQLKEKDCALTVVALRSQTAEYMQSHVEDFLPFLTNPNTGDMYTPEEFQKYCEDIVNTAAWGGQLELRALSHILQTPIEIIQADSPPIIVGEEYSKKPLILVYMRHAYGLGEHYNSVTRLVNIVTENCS
# How it was run: (§1)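 Lysate from HEK293T cells, 495 µg per sample in Tris/CHAPS/IGEPAL buffer with protease inhibitors, was treated for 3 h in triplicate with fragment at 200 µM or vehicle. Biotin-Ahx-Ub-VS was next added at 0.5 µM final for 1 h. The labelled DUBs were enriched with NeutrAvidin, digested with LysC and trypsin, and run by diaPASEF LC-MS/MS, with values given as average log2 fragment/vehicle ratios by unpaired t-test on global-median-normalised Spectronaut quantities of proteins with ≥2 unique peptides.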
# OTUD7B = target: T2, OTUD7B (UniProt Q6GQQ9)
# T2 sequence (whole entry): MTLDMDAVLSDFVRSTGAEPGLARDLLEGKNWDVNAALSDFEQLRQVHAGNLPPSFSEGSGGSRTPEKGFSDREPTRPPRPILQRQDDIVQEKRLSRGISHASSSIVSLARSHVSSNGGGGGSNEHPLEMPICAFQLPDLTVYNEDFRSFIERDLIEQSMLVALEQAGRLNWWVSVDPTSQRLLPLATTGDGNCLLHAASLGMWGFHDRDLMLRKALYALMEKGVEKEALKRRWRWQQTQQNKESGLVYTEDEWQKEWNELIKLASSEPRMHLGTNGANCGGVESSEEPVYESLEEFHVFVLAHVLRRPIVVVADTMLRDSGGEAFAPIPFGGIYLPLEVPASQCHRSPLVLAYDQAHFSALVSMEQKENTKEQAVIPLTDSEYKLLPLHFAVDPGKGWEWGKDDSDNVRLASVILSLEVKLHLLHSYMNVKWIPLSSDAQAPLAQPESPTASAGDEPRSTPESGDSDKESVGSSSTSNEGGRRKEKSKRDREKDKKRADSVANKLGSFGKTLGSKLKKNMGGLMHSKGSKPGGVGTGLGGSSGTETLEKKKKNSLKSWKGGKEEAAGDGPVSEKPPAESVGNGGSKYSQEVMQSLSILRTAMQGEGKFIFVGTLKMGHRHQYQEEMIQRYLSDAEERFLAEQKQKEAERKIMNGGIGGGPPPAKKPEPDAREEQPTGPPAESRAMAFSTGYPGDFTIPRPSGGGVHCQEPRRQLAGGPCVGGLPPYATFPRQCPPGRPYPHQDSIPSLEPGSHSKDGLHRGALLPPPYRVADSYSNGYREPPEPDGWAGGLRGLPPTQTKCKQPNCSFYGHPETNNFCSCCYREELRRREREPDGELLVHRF
# How it was run: as §1
# PRPF8 = PRPF8 (UniProt Q6P2Q9)
# How it was run: as §1
# PSMD7 = target: T3, PSMD7 (UniProt P51665)
# T3 sequence (whole entry): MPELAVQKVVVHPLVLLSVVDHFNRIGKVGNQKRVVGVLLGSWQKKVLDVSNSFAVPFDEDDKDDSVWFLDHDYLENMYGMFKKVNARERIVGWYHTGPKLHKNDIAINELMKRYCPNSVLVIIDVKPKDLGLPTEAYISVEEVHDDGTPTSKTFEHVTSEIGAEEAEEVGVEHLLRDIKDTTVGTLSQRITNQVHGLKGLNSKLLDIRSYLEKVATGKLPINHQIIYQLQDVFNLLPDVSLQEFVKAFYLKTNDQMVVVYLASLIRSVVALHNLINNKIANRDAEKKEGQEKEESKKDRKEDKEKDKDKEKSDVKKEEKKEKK
# How it was run: as §1
# UCHL1 = UCHL1 (UniProt P09936)
# Sequence of UCHL1 (P09936 whole entry, looked up): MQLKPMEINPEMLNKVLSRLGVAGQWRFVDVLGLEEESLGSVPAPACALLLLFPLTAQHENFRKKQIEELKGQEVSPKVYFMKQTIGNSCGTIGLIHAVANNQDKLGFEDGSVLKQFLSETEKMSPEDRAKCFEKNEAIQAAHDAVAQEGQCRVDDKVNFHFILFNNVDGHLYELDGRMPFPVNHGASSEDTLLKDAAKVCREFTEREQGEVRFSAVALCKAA
# How it was run: as §1
# UCHL3 = target: T4, UCHL3 (UniProt P15374)
# T4 sequence (whole entry): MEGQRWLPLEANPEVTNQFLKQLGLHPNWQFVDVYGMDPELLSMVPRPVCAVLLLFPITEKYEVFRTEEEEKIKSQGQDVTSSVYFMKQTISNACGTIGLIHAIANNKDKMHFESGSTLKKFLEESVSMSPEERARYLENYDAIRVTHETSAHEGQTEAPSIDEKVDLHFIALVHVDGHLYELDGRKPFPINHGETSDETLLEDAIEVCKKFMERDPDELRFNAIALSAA
# How it was run: as §1
# UCHL5 = target: T5, UCHL5 (UniProt Q9Y5K5)
# T5 sequence (whole entry): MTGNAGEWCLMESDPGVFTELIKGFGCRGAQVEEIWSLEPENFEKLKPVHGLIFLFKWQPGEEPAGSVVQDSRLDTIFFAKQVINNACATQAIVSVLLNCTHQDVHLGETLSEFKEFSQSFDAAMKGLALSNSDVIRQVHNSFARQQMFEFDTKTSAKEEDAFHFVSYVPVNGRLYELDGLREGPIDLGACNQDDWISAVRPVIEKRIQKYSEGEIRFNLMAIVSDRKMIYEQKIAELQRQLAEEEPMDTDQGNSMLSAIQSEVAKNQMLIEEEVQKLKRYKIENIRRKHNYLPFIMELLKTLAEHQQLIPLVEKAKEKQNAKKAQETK
# How it was run: as §1
# USP10 = USP10 (UniProt Q14694)
# Sequence of USP10 (Q14694 whole entry): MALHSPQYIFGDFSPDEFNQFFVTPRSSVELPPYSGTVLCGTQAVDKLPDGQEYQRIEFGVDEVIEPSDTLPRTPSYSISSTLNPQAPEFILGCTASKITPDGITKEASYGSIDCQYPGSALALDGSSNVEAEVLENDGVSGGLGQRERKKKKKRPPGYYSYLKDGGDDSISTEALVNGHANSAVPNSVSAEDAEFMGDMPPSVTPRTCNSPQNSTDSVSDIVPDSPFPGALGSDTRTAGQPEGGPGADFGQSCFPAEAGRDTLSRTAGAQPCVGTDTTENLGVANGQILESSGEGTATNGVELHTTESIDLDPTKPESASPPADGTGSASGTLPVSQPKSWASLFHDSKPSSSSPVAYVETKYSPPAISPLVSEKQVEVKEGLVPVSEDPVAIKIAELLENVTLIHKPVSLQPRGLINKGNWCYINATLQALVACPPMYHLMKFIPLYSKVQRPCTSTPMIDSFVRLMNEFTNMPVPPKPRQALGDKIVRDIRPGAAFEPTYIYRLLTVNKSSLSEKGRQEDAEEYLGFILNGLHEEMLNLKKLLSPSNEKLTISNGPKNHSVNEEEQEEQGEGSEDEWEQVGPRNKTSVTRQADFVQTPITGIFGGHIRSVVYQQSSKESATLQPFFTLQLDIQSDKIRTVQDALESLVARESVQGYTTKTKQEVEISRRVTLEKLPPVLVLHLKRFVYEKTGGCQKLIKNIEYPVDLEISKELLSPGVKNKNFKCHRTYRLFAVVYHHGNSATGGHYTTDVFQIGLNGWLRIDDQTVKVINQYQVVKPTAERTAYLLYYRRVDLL
# How it was run: as §1
# USP15 = target: T6, USP15 (UniProt Q9Y4E8)
# T6 sequence (whole entry): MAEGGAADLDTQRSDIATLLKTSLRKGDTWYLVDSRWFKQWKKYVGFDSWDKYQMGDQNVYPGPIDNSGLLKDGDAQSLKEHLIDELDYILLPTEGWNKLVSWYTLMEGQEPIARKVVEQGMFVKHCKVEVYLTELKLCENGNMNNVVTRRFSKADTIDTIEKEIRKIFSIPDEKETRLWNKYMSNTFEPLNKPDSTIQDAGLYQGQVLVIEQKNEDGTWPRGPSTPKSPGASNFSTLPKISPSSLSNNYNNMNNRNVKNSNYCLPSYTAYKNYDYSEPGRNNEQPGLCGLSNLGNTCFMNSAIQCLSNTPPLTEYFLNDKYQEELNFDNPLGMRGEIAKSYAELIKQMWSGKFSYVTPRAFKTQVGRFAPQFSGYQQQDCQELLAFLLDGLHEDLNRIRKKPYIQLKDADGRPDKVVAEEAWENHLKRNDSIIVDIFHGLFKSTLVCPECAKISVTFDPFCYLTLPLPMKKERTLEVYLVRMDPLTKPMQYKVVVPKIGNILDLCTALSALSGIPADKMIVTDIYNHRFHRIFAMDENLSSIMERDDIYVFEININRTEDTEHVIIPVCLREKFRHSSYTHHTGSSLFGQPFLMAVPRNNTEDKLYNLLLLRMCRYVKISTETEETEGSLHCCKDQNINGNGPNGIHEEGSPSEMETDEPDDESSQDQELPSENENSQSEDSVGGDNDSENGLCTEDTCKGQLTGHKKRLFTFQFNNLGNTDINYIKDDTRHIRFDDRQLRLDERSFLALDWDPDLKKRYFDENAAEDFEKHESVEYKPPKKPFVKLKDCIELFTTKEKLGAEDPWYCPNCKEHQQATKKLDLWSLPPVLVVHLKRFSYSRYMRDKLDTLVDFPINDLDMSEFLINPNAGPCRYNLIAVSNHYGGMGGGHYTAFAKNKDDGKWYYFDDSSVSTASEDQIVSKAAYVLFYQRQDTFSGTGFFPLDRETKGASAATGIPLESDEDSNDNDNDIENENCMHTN
# How it was run: as §1
# USP16 = USP16 (UniProt Q9Y5T5)
# Sequence of USP16 (Q9Y5T5 whole entry, looked up): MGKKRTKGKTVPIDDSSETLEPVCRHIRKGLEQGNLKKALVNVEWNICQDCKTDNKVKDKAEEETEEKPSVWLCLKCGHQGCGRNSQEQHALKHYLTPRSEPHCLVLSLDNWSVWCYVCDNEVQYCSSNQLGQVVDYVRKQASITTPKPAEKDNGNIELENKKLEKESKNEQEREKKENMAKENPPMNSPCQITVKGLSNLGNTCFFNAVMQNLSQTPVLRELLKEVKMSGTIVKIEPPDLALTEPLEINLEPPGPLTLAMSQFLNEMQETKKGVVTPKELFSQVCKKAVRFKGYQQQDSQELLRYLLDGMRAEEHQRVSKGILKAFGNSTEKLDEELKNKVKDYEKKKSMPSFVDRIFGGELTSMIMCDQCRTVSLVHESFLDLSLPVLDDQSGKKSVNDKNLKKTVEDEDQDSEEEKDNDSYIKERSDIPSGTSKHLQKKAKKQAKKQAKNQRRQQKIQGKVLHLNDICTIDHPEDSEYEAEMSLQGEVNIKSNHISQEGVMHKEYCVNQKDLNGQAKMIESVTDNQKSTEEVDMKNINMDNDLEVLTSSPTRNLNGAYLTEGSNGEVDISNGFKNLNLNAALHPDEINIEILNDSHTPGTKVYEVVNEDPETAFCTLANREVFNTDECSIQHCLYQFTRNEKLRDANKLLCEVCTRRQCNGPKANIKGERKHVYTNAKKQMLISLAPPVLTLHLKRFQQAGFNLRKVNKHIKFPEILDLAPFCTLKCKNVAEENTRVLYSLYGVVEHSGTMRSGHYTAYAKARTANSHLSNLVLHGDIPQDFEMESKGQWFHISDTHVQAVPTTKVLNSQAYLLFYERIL
# How it was run: as §1
structure (smiles),measurement,setting,value
O=C(CCl)NC1CCOc2ccccc21 (stereo not given),log2 ratio of Biotin-Ahx-Ub-VS probe labelling,OTUD6B,-0.54
same,log2 ratio of Biotin-Ahx-Ub-VS probe labelling,OTUD7B,-2.14 (active)
same,log2 ratio of Biotin-Ahx-Ub-VS probe labelling,PRPF8,-0.152
same,log2 ratio of Biotin-Ahx-Ub-VS probe labelling,PSMD7,-0.0224
same,log2 ratio of Biotin-Ahx-Ub-VS probe labelling,UCHL1,-1.84 (active)
same,log2 ratio of Biotin-Ahx-Ub-VS probe labelling,UCHL3,-0.57
same,log2 ratio of Biotin-Ahx-Ub-VS probe labelling,UCHL5,-1.08 (active)
same,log2 ratio of Biotin-Ahx-Ub-VS probe labelling,USP10,-0.255
same,log2 ratio of Biotin-Ahx-Ub-VS probe labelling,USP15,-0.851
same,log2 ratio of Biotin-Ahx-Ub-VS probe labelling,USP16,-0.325
